In PubChem BioAssay AID1117308 (National Center for Advancing Translational Sciences (NCATS), 2015):
Some of the results follow. Activity calls are given as the source filed them. Calls come from the whole dose curve.

Conditions: Ebola pseudovirus entry assay, ratio channel

Compound | AC50 | outcome
CCCC(C(=O)OCCN(CC)CC)(c1ccccc1)c1ccccc1 | 4.85 µM (active) | 
COc1ccccc1OCCNCC(O)COc1cccc2[nH]c3ccccc3c12 (centres undefined) | 17.2 µM (active) | 
CCCCN(CCCC)CCC(O)c1cc2c(Cl)cc(Cl)cc2c2cc(C(F)(F)F)ccc12 (centres undefined) | 13.7 µM (active) | 
CO[C@]12CC[C@@]3(C[C@@H]1[C@](C)(O)C(C)(C)C)[C@@H]1Cc4ccc(O)c5c4[C@@]3(CCN1CC1CC1)[C@H]2O5 | 9.87 µM (active) | 
CN(C(=O)CN(CCO)CC(=O)N(C)C(C)(C)Cc1ccccc1)C(C)(C)Cc1ccccc1 | 6.11 µM (active) | 
Clc1ccc(C(Cn2ccnc2)OCc2ccsc2Cl)c(Cl)c1 (centres undefined) | 13.7 µM (active) | 
CC[C@]1(O)C[C@@H]2CN(CCc3c([nH]c4ccccc34)[C@@](C(=O)OC)(c3cc4c(cc3OC)N(C)[C@H]3[C@@](O)(C(=O)OC)[C@H](OC(C)=O)[C@]5(CC)C=CCN6CC[C@]43[C@@H]65)C2)C1 | 0.137 µM (active) | 
CO[C@H]1C[C@@H]2CC[C@@H](C)[C@@](O)(O2)C(=O)C(=O)N2CCCC[C@@H]2C(=O)O[C@H]([C@@H](C)C[C@@H]2CC[C@H](O)[C@H](OC)C2)CC(=O)[C@H](C)C=C(C)[C@@H](O)[C@@H](OC)C(=O)[C@H](C)C[C@H](C)C=CC=CC=C1C |  | inactive
CCN(CC)CCCC(C)Nc1ccnc2cc(Cl)ccc12 (centres undefined) | 15.3 µM (active) | 
